The text below walks through data of PubChem BioAssay.

SMILES strings stand for the structures. The source made the active and inactive calls.

The nature of assay [1]: optical density shifts of acrAB sulA E. coli – strain DRC41, OD650, 48 h, E. coli filamentation inducer project, primary screen (AID 1152).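 Also: E. coli MC1000 strain DRC41 lacking acrAB efflux pump and sulA.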 Conditions: higher = more signal, called active from +8 up or from −8 down.
Assay [2] in a line: probe aLefty1 binding on compound microarray – biochemical, small-molecule microarray, 635/667 nm fluorescence, primary screen (AID 1153).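 Also: score merges spot fluorescence with signal-to-noise ratio from the scanned slide images.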 The note with it: higher = more signal.
Assay [3] is described as follows: plasmodial surface anion channel blockers, osmotic lysis – cell-based, P. falciparum Indochina, OD700, 1 h, primary screen (AID 1154). Conditions: P. falciparum Indochina infected RBC osmotic lysis, higher = more signal, called active from +8 up or from −8 down.
A short description of assay [4]: plasmodial surface anion channel blockers, osmotic lysis – cell-based, P. falciparum Indochina, OD700, 2 h, primary screen (AID 1155).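 Also: lysis reports solute entry through the parasite surface anion channel PSAC.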 Conditions: P. falciparum Indochina infected erythrocytes, higher = more signal, called active from +8 up or from −8 down.
The nature of assay [5]: changes in parasitized red cell lysis, either direction – P. falciparum Indochina, OD700, 3 h, PSAC antagonist project, primary screen (AID 1156). Conditions: P. falciparum-infected erythrocytes, osmotic lysis, higher = more signal, called active from +8 up or from −8 down.
Assay [6] can be described thus: plasmodial surface anion channel blockers, osmotic lysis – cell-based, P. falciparum Indochina, OD700, 18 h, primary screen (AID 1157). The note with it: P. falciparum Indochina infected erythrocytes, osmotic lysis OD700, 18 h; higher = more signal, called active from +8 up or from −8 down.
The nature of assay [7]: S6 kinase pathway phospho-S6 level changes – cell-based, A549, cytoblot, luminescence, serum-stimulated, primary screen (AID 1158).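 Also: serum-stimulated A549 lung adenocarcinoma cells; signal is phosphorylated S6 detected by cytoblot immunostaining with HRP secondary.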 Conditions: 5 h, higher = more signal.
In assay [8] the target is NADPH oxidase 2 (Homo sapiens) (UniProt P04839). Briefly: compounds shifting NOX2 Amplex Red fluorescence – cell-based, HEK293-NOX2, PMA-stimulated, NOX inhibitor project, primary screen (AID 1159). Also: test concentration not given here. The note with it: 45 min, higher = more signal, called active from +8 up or from −8 down.
Sequence of NADPH oxidase 2 (Homo sapiens) (P04839 whole entry, looked up): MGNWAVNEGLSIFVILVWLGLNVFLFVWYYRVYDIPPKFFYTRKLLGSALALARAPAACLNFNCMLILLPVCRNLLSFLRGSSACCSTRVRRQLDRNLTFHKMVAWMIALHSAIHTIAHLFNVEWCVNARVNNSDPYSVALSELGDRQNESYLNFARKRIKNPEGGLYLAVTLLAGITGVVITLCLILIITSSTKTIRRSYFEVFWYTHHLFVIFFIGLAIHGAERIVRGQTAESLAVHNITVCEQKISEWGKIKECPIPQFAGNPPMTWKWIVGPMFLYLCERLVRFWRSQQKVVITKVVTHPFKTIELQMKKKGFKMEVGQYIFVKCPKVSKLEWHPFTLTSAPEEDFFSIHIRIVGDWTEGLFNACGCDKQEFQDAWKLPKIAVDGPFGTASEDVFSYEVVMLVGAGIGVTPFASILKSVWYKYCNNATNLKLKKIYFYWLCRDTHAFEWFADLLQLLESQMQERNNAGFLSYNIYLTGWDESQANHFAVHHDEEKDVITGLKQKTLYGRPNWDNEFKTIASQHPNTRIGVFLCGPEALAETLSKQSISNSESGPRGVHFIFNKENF
In assay [9] the target is NADPH oxidase 4 (Homo sapiens) (UniProt Q9NPH5). Briefly: compounds shifting NOX4 Amplex Red fluorescence – cell-based, HEK293-NOX4, tetracycline-induced, NOX inhibitor project, primary screen (AID 1160). The note with it: HEK293-NOX4, Amplex Red H2O2 fluorescence, 45 min; higher = more signal, called active from +8 up or from −8 down.
Sequence of NADPH oxidase 4 (Homo sapiens) (Q9NPH5 whole entry, looked up): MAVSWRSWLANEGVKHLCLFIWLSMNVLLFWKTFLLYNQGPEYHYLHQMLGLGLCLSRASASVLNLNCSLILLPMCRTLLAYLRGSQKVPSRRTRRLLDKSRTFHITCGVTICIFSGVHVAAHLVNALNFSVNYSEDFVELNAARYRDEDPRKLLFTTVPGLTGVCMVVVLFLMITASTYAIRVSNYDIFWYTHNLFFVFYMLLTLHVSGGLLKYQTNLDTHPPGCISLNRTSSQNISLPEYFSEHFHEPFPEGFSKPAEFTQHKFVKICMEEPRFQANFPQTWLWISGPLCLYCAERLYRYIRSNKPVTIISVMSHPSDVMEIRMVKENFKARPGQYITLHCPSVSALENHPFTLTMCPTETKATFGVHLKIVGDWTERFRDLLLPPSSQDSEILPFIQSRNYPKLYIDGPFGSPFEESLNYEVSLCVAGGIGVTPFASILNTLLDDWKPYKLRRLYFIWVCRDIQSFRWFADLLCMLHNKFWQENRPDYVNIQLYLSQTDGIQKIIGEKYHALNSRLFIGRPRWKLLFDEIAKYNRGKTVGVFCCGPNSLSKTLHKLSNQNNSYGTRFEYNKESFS
Assay [10] deals with NADPH oxidase 5 (Homo sapiens) (UniProt Q96PH1). Briefly: compounds shifting NOX5 Amplex Red fluorescence – cell-based, HEK293-NOX5, NOX inhibitor project, primary screen (AID 1161). Conditions: HEK293-NOX5, ionomycin, 45 min, higher = more signal.
Sequence of NADPH oxidase 5 (Homo sapiens) (Q96PH1 whole entry, looked up): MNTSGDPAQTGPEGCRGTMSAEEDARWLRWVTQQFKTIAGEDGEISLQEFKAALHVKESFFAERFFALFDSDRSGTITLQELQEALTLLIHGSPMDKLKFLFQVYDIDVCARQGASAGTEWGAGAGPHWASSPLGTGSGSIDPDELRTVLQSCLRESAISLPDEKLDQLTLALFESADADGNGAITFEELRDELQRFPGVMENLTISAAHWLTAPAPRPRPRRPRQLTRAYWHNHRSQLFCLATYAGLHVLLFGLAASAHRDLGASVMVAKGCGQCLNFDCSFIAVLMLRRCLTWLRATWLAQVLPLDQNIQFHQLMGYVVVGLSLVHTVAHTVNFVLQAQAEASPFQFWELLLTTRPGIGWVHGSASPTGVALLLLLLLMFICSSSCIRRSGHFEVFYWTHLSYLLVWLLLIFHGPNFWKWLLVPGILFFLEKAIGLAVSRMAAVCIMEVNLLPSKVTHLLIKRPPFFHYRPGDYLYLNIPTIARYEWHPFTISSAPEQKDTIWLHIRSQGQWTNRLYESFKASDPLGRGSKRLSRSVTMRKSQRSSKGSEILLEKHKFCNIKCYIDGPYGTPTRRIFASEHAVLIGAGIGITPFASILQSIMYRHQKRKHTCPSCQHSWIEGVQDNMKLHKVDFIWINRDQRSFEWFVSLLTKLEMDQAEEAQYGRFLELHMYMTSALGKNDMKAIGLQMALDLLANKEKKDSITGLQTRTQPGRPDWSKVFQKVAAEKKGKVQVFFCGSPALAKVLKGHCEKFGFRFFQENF
A short description of assay [11]: compound effects on lung adenocarcinoma cell viability – A549, calcein-AM fluorescence, 48 h, basal, profiling panel (AID 1162). Also: test concentration not given here. The note with it: higher = more signal.
Assay [12] can be described thus: compound effects on differentiated 3T3-L1 adipocyte viability – cell-based, 3T3-L1 adipocytes, calcein-AM fluorescence, 48 h, basal, profiling panel (AID 1163). Also: test concentration not given here. The note with it: 3T3-L1 adipocytes viability, higher = more signal.
Assay [13] in a line: compound effects on hepatocellular carcinoma cell viability – HepG2, calcein-AM fluorescence, 48 h, basal, profiling panel (AID 1164). Also: test concentration not given here. Conditions: higher = more signal.
Assay [14] is described as follows: compound effects on multiple myeloma cell viability – MM1S, calcein-AM fluorescence, 48 h, basal, profiling panel (AID 1165).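 Also: viability of MM1S multiple myeloma cells under basal unstimulated conditions; test concentration not given here.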 The note with it: higher = more signal.
Assay [15] can be described thus: calcein-AM signal in unstimulated myeloma cells – cell-based, calcein-AM fluorescence, 48 h, PK04 Diversity Set, profiling panel (AID 1166).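 Also: cells grown under basal conditions without added stimulus; test concentration not given here.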 The note with it: RPMI8226 myeloma viability, higher = more signal.
The nature of assay [16]: JC-1 mitochondrial signal, unstimulated HepG2 cells – cell-based, JC-1 fluorescence, 24 h, 100 nL compound, profiling panel (AID 1167). Also: test concentration not given here. The note with it: HepG2 mitochondrial potential, higher = more signal.
The nature of assay [17]: JC-1 mitochondrial signal, unstimulated adipocytes – cell-based, JC-1 fluorescence, 3T3-L1 adipocytes, 24 h, 100 nL compound, profiling panel (AID 1168). Also: test concentration not given here. The note with it: JC-1 mitochondrial fluorescence, higher = more signal, called active from +8 up or from −8 down.
Assay [18] is described as follows: JC-1 mitochondrial signal, unstimulated myeloma cells – cell-based, JC-1 fluorescence, RPMI8226, 24 h, 100 nL compound, profiling panel (AID 1169). Also: test concentration not given here. The note with it: JC-1 mitochondrial potential fluorescence, higher = more signal.
Assay [19] is described as follows: JC-1 mitochondrial signal, unstimulated MM1S myeloma – cell-based, JC-1 fluorescence, 24 h, 100 nL compound, profiling panel (AID 1170). Also: test concentration not given here. Conditions: MM1S mitochondrial potential, higher = more signal.
Assay [20] can be described thus: resazurin metabolic signal in A549 cells – cell-based, resazurin fluorescence, 24 h, PK04 Diversity Set, profiling panel (AID 1171). Also: test concentration not given here. The note with it: A549 viability, higher = more signal, called active from +8 up or from −8 down. (In general: Alamar Blue is a resazurin reagent that responds to reducing activity.)

For `C=CCNC(=O)[C@H]1[C@@H]2C(=O)O[C@@H](c3ccccc3)[C@@H](c3ccccc3)N2[C@@H](c2ccccc2OCCO)[C@]12C(=O)N(C(=O)OCCOC)c1ccc(C#CC3=CCCCC3)cc12`, the z-score in assay [1] is 0.687 (inactive); in assay [3], 2.75 (inactive); in assay [4], 1.32 (inactive); in [5], -0.032 (inactive); in assay [6] it was 0.725 (inactive); in assay [7], -0.321. Further, the z-score in [8] was 2.28 (inactive); in assay [9] it was -0.678 (inactive); in assay [10], 1.58; in assay [11] it was -1.51; in assay [12] it was 0.963; in assay [13], -0.882. The z-score in assay [14] is -3.35; in [15] it was -3.88; in [16], 0.215; in assay [17], 1.06 (inactive); in assay [18] it was -0.924; in assay [19], -1.49. Moreover, the z-score in assay [20] was -1.02 (inactive). In [2], the composite z-score was determined as 0.944.
Regarding `C=CCC(OC(C)=O)[C@@H]1[C@@H](N(Cc2cc3ccccc3o2)C(=O)Cc2ccc(F)cc2)c2cc(OCCCO)ccc2N1C(=O)c1ccc2ccccc2n1` (stereo not given in full), the z-score in [1] was -0.548 (inactive); in assay [3], 1.05 (inactive); in assay [4] it was 0.213 (inactive); in [5], -0.627 (inactive); in assay [6] it was -0.0096 (inactive); in assay [7], -0.53. Moreover, the z-score in assay [8] was 0.259 (inactive); in assay [9], 0.642 (inactive); in [10] it was 1.28; in assay [11] it was -0.153; in assay [12], 1.2; in assay [13], 1.09. The z-score was 0.466 in [14]; -0.553 in assay [15]; 1.72 in [16]; -0.528 (inactive) in assay [17]; -0.131 in [18]; 0.288 in assay [19]. In addition, the z-score in assay [20] is 0.642 (inactive). Besides, the composite z-score in [2] was -0.0984.
Take `COCCOC(=O)N1C(=O)[C@@]2(c3cc(C#CCNC(N)=O)ccc31)[C@H](C(=O)N1CCCCCCC1)[C@H]1C(=O)O[C@H](c3ccccc3)[C@H](c3ccccc3)N1[C@@H]2c1ccc(O)cc1`: the z-score in [1] is -0.455 (inactive); in assay [3], -0.0508 (inactive); in assay [4] it was -0.164 (inactive); in assay [5], -0.271 (inactive); in assay [6], 0.0404 (inactive); in assay [7], 0.0746. Moreover, the z-score in assay [8] was 2.56 (inactive); in assay [9] it was 0.475 (inactive); in assay [10], 1.73; in [11] it was 0.614; in [12], -0.369; in [13] it was -0.395. In addition, the z-score was -0.787 in [14]; 0.337 in [15]; -2.08 in assay [16]; -0.379 (inactive) in [17]; -0.216 in assay [18]; 0.444 in [19]. In addition, the z-score in assay [20] was -0.171 (inactive). Further, the composite z-score in assay [2] was -0.0945.
For `CCCCN1CC=CC23O[C@@H]4C=CCOC(=O)[C@@H]4[C@H]2C(=O)N(CCCO)[C@@H]3C1=O` (stereo not given in full), the z-score in [1] was 0.915 (inactive); in [3], -0.062 (inactive); in assay [4], -0.921 (inactive); in assay [5], 0.836 (inactive); in assay [6] it was -1.43 (inactive); in assay [7], 0.385. The z-score is 0.05 (inactive) in [8]; -0.101 (inactive) in assay [9]; -0.234 in [10]; -0.117 in [11]; 1.11 in assay [12]; -0.49 in assay [13]. The z-score in [14] was 0.799; in assay [15], -0.304; in [16], -1.11; in assay [17] it was 0.111 (inactive); in assay [18] it was -0.702; in assay [19], 0.797. Moreover, in assay [20], the z-score is -1.28 (inactive). The compound also returned a composite z-score in assay [2] of -0.0075.
